Each structure is given as a SMILES string.

In the assay the target is Dickkopf-related protein 1 (Homo sapiens) (UniProt O94907). In words: small molecules binding DKK1 protein – biochemical, small-molecule microarray, 635 nm fluorescence scan, primary screen (AID 1106).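 Further: score merges emission near 667 nm with signal to noise over three replicate slides.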 The settings on record: higher = more signal.
Dickkopf-related protein 1 (Homo sapiens), sequence (O94907 whole entry, looked up): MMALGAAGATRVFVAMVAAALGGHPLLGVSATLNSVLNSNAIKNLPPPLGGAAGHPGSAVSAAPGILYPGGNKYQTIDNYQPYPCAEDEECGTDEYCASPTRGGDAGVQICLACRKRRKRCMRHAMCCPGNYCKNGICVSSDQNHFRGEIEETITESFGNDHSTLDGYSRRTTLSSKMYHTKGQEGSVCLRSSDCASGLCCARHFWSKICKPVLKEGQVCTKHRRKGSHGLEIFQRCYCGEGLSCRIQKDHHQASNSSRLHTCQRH
For `CCOC(=O)C1=CCC(c2ccco2)N(S(=O)(=O)c2ccc(C)cc2)C1` (stereo not given), the composite z-score came out at 0.49.

As for `COCCOC(=O)N1C(=O)[C@@]2(c3cc(C#CCC(C(=O)OC)C(=O)OC)ccc31)[C@H](C(=O)NC[C@H](O)c1ccccc1)[C@H]1C(=O)O[C@H](c3ccccc3)[C@H](c3ccccc3)N1[C@@H]2c1ccc(OCCO)cc1`, the composite z-score stood at 0.909. `CCCNC(=O)[C@@]1(Sc2ccc(C)cc2)CC(=O)N(C(C)C)[C@@H]1c1ccc(CO)cc1I` showed a composite z-score of -2.76. In turn, `COC(=O)[C@@]1(Cc2ccc(F)cc2)[C@H]2c3cc(C(=O)N4CCCC4)n(C)c3C[C@H]2CN1C(=O)c1ccccc1` returned a composite z-score of -0.856. As for `O=C1O[C@H](c2ccccc2)[C@H](c2ccccc2)N2[C@H]1[C@@H](C(=O)N1CCCCCCC1)[C@]1(C(=O)Nc3ccc(C#CC4(O)CCCCCC4)cc31)[C@H]2c1ccc(O)cc1`, the composite z-score is 1.75. `O=C1O[C@H](c2ccccc2)[C@H](c2ccccc2)N2[C@H]1[C@@H](C(=O)O)[C@]1(C(=O)Nc3ccc(C#CC4(O)CCCCCC4)cc31)[C@H]2c1ccc(O)cc1` gave a composite z-score of -0.297. Consider `COCCOC(=O)N1C(=O)[C@@]2(c3ccccc31)[C@H](c1ccccc1OCCO)N1[C@H](c3ccccc3)[C@H](c3ccccc3)OC(=O)[C@H]1[C@@H]2C(N)=O`, for which the composite z-score was 1.16. Consider `NC(=O)[C@@H]1[C@H]2C(=O)O[C@H](c3ccccc3)[C@H](c3ccccc3)N2[C@H](c2ccc(OCCO)cc2)[C@@]12C(=O)Nc1ccc(C#CCCO)cc12`, for which the composite z-score is 0.0322. Turning to `Cc1cccc([C@H]2C[C@H]3C(Br)=C[C@@H]2C(=O)[C@]32CO2)c1`, the composite z-score worked out at 0.404. Regarding `COc1ccc(C#Cc2ccc3c(c2)[C@]2(C(=O)N3)[C@H](C(=O)Nc3nc4ccccc4s3)[C@H]3C(=O)O[C@H](c4ccccc4)[C@H](c4ccccc4)N3[C@@H]2c2ccccc2OCCO)cc1`, the composite z-score was 0.47.

`C=CCNC(=O)[C@@H]1[C@H]2C(=O)O[C@H](c3ccccc3)[C@H](c3ccccc3)N2[C@H](c2ccc(OCCO)cc2)[C@@]12C(=O)N(C(=O)OCCOC)c1ccc(C#CCCO)cc12` gave a composite z-score of 0.646. In turn, `COCC(=C=CC[C@@H](O)c1cccc(OCCO)c1)CCO` displayed a composite z-score of -0.111. As to `COCCOC(=O)N1C(=O)[C@@]2(c3cc(C#CC4(O)CCCCCC4)ccc31)[C@H](C(=O)N1CCN(c3ncccn3)CC1)[C@H]1C(=O)O[C@H](c3ccccc3)[C@H](c3ccccc3)N1[C@@H]2c1ccccc1OCCO`, the composite z-score was found to be 1.32.

Compound `[N-]=[N+]=Nc1ccccc1C[C@]1(C(=O)O)N=C(c2ccc(OCCCO)cc2)O[C@H]1c1ccccc1N=[N+]=[N-]` showed a composite z-score of -0.0824.

Compound `NC(=O)NCC#Cc1ccc2c(c1)[C@]1(C(=O)N2)[C@H](C(=O)N2CCN(c3ncccn3)CC2)[C@H]2C(=O)O[C@H](c3ccccc3)[C@H](c3ccccc3)N2[C@@H]1c1ccc(OCCO)cc1` yielded a composite z-score of 0.151.

`CN(C)C(=O)[C@@]1(Cc2ccccc2)COC(c2ccc(OCCCO)cc2)=N1` returned a composite z-score of -0.59. Consider `CCN(CC)c1ccc(N2CC=CC34O[C@@H]5C=CCCOC(=O)C5[C@H]3C(=O)N(CCO)[C@@H]4C2=O)cc1` (stereo not given in full), for which the composite z-score is -0.351.

The compound `C[C@@H]1ON(c2ccc(I)cc2)[C@H](c2ccc(OC(=O)OC(C)(C)C)cc2)[C@H]1C(=O)N1C(=O)OC[C@H]1Cc1ccccc1` returned a composite z-score of 0.567. With `COc1cc(CO)cc(I)c1O[C@H]1C=C(C(=O)NCCO)C[C@@H](NCC2CCCCC2)[C@@H]1O`, the composite z-score was determined as 0.502. The compound `C=CCNC(=O)[C@@H]1[C@H]2C(=O)O[C@H](c3ccccc3)[C@H](c3ccccc3)N2[C@H](c2ccc(O)cc2)[C@@]12C(=O)Nc1ccc(C#CCC(C(=O)OC)C(=O)OC)cc12` registered a composite z-score of 0.317. As for `CCOC(=O)C1=C[C@@H](c2ccccc2)N(S(=O)(=O)c2ccc(C)cc2)[C@H]1c1ccccc1`, the composite z-score was -0.399. With `[N-]=[N+]=NC[C@H](Cc1ccccc1)NC(=O)c1ccccc1`, the composite z-score turned out to be 0.0359.

On to `COc1ccc(C(O)C2C=CC3C(=O)N(c4ccccc4)C(=O)C3N2Nc2ccccc2F)cc1` (stereo not given), for which the composite z-score is -0.81. With `C#C[C@@H](CC)O[Si](C#CCCCC#N)(C(C)C)C(C)C` the figure was -0.277; with `CCCCCCCCCCC(O)C1C=CC2C(=O)N(C)C(=O)C2N1Nc1cc(OC)c(OC)c(OC)c1` (stereo not given), -0.939; with `C=C[C@H](C)[C@H](OC(=O)Nc1ccc(OC)cc1)c1ccc(OCCO)cc1`, -1.28.

`COCCOC(=O)N1C(=O)[C@@]2(c3cc(C#CC4(O)CCCCCC4)ccc31)[C@H](c1ccc(OCCO)cc1)N1[C@H](c3ccccc3)[C@H](c3ccccc3)OC(=O)[C@H]1[C@@H]2C(=O)Nc1nc2ccccc2s1` returned a composite z-score of 0.559. Turning to `O=c1cccc(-c2ccco2)o1`, the composite z-score was determined as 1.16. With `CN(C)C(=O)[C@@]1(Cc2ccccc2N=[N+]=[N-])N=C(c2ccc(OCCCO)cc2)O[C@H]1c1ccccc1`, the composite z-score was -0.217.

In turn, `CC(C)[C@H]1NC(=O)[C@@]23C(=O)N[C@@H](Cc4ccccc4)C2[C@H](C)[C@@]2(C)O[C@H]2C3/C=C/CCC/C=C/CNC(=O)[C@H](Cc2ccccc2)NC1=O` (stereo not given in full) returned a composite z-score of 0.147. Take `C=CCC(OC(C)=O)[C@@H]1[C@@H](N(Cc2cc3ccccc3o2)C(=O)c2ccc(-c3ccccc3)cc2)c2cc(OCCCO)ccc2N1C(=O)Cc1ccc(OC)cc1` (stereo not given in full): the composite z-score was 0.063. On to `[N-]=[N+]=NCc1ccccc1[C@H]1OC(c2ccc(OCCCO)cc2)=N[C@@]1(CCS(=O)(=O)c1ccccc1)C(=O)NCc1ccccc1`, for which the composite z-score was -0.0778. For the compound `CC(=O)n1cc(C(O)C2C=CC3C(=O)N(c4ccccc4)C(=O)C3N2Nc2ccc(C(C)C)cc2)c2ccccc21` (stereo not given), the composite z-score was 0.076. In the case of `C=C(COC)C(=O)CC[C@H](OC(C)=O)c1ccc(OCCO)cc1`, the composite z-score was determined as 0.722. In turn, `Cc1ccccc1C(O)C1C=CC2C(=O)NC(=O)C2N1Nc1ccc(Cl)cc1Cl` (stereo not given) registered a composite z-score of 0.0925.

These data come from PubChem BioAssay.
